# Where “and” joins values, the source holds several entries; their conditions need not be identical. Identical values can stand only once. Records with an inconclusive call do not appear. Calls of active or inactive are those of the source. How the source made its calls, unless noted: active means hit-call score of the fitted dose curve at least 0.9, where 1 is the maximum; inactive means score below 0.9.
# Columns and labels:
# [1] = ATG_NFI_CIS: Attagene CIS-FACTORIAL HepG2 Assay for human Nuclear Factor I (NFI) (AID 2282989); conditions: HepG2 cis-regulatory reporter, NFI response element transcription; actives raise or lower the signal
# Procedure, shortened: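 Transient MRTU transfection of HepG2 → 24 h chemical dosing → total RNA, oligo(dT) RT → PCR, 6-FAM primer extension, HpaI cut → capillary electrophoresis. Endpoint fitted bidirectionally relative to DMSO.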
# [2] = biological target: Myc proto-oncogene protein (Homo sapiens) (UniProt P01106); assay: ATG_Myc_CIS: Attagene CIS-FACTORIAL HepG2 Assay for human Myelocytomatosis (Myc) Proto-Oncogene Transcription Factor (AID 2282990); conditions: HepG2, Attagene cis-reporter transcription factor activity; actives raise or lower the signal
# Chain of Myc proto-oncogene protein (Homo sapiens) (P01106 whole entry, looked up): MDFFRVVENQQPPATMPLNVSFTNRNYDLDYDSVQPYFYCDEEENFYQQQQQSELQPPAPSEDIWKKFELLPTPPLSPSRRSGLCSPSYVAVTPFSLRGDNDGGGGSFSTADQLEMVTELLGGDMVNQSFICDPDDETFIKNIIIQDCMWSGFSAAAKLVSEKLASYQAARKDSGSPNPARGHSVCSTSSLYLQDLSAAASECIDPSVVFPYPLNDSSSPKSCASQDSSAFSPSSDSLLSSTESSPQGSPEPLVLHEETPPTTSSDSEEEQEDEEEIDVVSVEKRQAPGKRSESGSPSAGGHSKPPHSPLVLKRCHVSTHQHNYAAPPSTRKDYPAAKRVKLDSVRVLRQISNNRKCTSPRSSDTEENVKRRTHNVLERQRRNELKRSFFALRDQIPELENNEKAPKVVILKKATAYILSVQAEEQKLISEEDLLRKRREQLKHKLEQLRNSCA
# Procedure, shortened: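 Transiently transfected HepG2 cells bearing cis-promoter reporter units for endogenous transcription factors; 24 h exposure. Reporter mRNA measured by RT-PCR, 6-FAM primer extension, HpaI cut and capillary electrophoresis; bidirectional fit relative to DMSO.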
# [3] = ATG_NRF2_ARE_CIS: Attagene CIS-FACTORIAL HepG2 Assay for human Nuclear Factor Erythroid 2 Related Factor 2 (NFR2) response to Antioxidant Response Elements (ARE) (AID 2282992); conditions: HepG2 Attagene ARE/NRF2 reporter, transcription factor activity; actives raise or lower the signal;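 on AC50: reporter mRNA level measured by RT-PCR and capillary electrophoresis fluorescence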
# Procedure, shortened: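 Transient MRTU transfection of HepG2; 24 h compound exposure; TriZol RNA, RT with oligo(dT), PCR, 6-FAM primer extension, HpaI cut, CE. Bidirectional fit vs DMSO.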
# [4] = ATG_Oct_MLP_CIS: Attagene CIS-FACTORIAL HepG2 Assay for human Octamer-Binding Transcription Factor (Oct) (AID 2282993); conditions: HepG2 Attagene cis-factorial Oct reporter, mRNA; actives raise or lower the signal
# Procedure, shortened: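 Transient MRTU transfection of HepG2 → 24 h compound treatment → RNA isolation, reverse transcription, PCR → 6-FAM primer extension, HpaI digest → capillary electrophoresis. Activity fitted both directions against DMSO.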
# [5] = biological target: Cellular tumor antigen p53 (Homo sapiens) (UniProt P04637); assay: ATG_p53_CIS: Attagene CIS-FACTORIAL HepG2 Assay for human p53 Transcription Factor (AID 2282994); conditions: HepG2 p53 cis-element reporter, Attagene mRNA; actives raise or lower the signal
# Chain of Cellular tumor antigen p53 (Homo sapiens) (P04637 whole entry, looked up): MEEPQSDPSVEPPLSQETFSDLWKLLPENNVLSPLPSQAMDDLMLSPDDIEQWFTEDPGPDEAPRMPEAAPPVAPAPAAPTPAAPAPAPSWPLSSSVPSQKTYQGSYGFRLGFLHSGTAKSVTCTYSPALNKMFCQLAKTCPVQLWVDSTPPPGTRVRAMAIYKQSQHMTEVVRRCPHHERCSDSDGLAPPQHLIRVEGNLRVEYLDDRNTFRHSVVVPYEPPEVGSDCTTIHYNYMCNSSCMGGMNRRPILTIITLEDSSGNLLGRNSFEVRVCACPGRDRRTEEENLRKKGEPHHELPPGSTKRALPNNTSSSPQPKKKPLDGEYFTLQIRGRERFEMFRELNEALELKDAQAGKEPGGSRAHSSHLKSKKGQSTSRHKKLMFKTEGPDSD
# Procedure, shortened: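 HepG2, transient MRTU transfection (cis promoter elements, endogenous TFs); 24 h dosing; RNA isolation, RT-PCR, 6-FAM primer extension, HpaI digest, CE fluorescence; bidirectional fit vs DMSO.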
# [6] = biological target: human Peroxisome Proliferator-activated Receptor delta (PPARd), PPARD (gene 5467) (UniProt Q03181); assay: ATG_PPARd_TRANS: Attagene TRANS-FACTORIAL HepG2 Assay for human Peroxisome Proliferator-activated Receptor delta (PPARd) (AID 2283002; active means hit-call score of the fitted dose curve at least 0.9, where 1 is the maximum)
# Chain of human Peroxisome Proliferator-activated Receptor delta (PPARd), PPARD (gene 5467) (Q03181 whole entry, looked up, the tested form may be a part): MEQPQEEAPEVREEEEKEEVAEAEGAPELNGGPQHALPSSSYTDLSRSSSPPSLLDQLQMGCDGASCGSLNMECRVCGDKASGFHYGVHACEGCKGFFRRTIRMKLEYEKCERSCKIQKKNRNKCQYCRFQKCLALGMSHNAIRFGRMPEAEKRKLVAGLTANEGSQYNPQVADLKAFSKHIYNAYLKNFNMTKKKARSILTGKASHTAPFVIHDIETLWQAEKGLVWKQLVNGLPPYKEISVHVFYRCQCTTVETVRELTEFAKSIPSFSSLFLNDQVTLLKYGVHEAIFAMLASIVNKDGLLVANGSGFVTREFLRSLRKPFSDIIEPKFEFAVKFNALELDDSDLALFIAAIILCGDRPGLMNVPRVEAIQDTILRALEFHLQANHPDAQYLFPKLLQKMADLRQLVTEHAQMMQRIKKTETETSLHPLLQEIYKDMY
# Procedure, shortened: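 HepG2 cells transiently transfected with GAL4-UAS multiplexed reporter units driven by exogenous chimeric NR-GAL4 proteins; 24 h compound exposure. Reporter mRNA measured by RT-PCR, 6-FAM primer extension, HpaI digestion and capillary electrophoresis; gain of signal fitted relative to DMSO.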
# [7] = biological target: Peroxisome proliferator-activated receptor gamma (Homo sapiens) (UniProt P37231); assay: ATG_PPARg_TRANS: Attagene TRANS-FACTORIAL HepG2 Assay for human Peroxisome Proliferator-activated Receptor-gamma (PPARg) (AID 2283007; active means hit-call score of the fitted dose curve at least 0.9, where 1 is the maximum)
# Chain of Peroxisome proliferator-activated receptor gamma (Homo sapiens) (P37231 whole entry, looked up, the tested form may be a part): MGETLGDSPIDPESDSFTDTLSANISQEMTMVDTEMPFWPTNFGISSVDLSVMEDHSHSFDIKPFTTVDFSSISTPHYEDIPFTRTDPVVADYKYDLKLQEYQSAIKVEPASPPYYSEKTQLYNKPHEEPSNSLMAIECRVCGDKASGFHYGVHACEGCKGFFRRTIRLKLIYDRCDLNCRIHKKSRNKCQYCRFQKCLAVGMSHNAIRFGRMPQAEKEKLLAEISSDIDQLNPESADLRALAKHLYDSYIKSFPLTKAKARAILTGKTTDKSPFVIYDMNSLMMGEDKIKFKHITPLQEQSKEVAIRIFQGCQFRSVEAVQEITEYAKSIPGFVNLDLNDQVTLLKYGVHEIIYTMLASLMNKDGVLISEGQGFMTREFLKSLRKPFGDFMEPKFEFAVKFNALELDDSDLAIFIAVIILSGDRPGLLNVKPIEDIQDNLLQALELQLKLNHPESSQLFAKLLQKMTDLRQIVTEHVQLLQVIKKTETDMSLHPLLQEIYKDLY
# Procedure, shortened: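 Chimeric NR-Gal4 transactivation is measured in transiently transfected HepG2 cells by reporter mRNA induction at 24 h. Detection uses RT-PCR with fluorescent labelling and capillary electrophoresis; DMSO defines baseline.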
# [8] = biological target: Nuclear receptor subfamily 1 group I member 2 (Homo sapiens) (UniProt O75469); assay: ATG_PXR_TRANS: Attagene TRANS-FACTORIAL HepG2 Assay for human Pregnane X Receptor (PXR) (AID 2283008; active means hit-call score of the fitted dose curve at least 0.9, where 1 is the maximum)
# Chain of Nuclear receptor subfamily 1 group I member 2 (Homo sapiens) (O75469 whole entry, looked up, the tested form may be a part): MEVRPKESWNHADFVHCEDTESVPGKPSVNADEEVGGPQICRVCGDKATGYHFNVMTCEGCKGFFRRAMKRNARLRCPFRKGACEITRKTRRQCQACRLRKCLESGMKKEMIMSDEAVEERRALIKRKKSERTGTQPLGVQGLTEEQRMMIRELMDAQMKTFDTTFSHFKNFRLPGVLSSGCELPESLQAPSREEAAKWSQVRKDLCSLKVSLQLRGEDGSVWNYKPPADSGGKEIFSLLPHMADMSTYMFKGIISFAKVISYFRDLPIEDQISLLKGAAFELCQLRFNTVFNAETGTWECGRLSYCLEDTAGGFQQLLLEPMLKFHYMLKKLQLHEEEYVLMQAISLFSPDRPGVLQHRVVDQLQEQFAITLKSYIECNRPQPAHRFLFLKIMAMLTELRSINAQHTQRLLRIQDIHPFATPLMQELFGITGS
# Procedure, shortened: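 Read-out is fluorescence of labelled reporter cDNA fragments separated by capillary electrophoresis after RT-PCR and HpaI digestion. Source: HepG2 cells carrying PXR-GAL4/UAS reporter constructs, treated 24 h; activity fitted upward relative to DMSO.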
# [9] = biological target: human Retinoic Acid Receptor gamma (RARg), RARG (gene 5916) (UniProt P13631); assay: ATG_RARg_TRANS: Attagene TRANS-FACTORIAL HepG2 Assay for human Retinoic Acid Receptor gamma (RARg) (AID 2283009; active means hit-call score of the fitted dose curve at least 0.9, where 1 is the maximum)
# Chain of human Retinoic Acid Receptor gamma (RARg), RARG (gene 5916) (P13631 whole entry, looked up, the tested form may be a part): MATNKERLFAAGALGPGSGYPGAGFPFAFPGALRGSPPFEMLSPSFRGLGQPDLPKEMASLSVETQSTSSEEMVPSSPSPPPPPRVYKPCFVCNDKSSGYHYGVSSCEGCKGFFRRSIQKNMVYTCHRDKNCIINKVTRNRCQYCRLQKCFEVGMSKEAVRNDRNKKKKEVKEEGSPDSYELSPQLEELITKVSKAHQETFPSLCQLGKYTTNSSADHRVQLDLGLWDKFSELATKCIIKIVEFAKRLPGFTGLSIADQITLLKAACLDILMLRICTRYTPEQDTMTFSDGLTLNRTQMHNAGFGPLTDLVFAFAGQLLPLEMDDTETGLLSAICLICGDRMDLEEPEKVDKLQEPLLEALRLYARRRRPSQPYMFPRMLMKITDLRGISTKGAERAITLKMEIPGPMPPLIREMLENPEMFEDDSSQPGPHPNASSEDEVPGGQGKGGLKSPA
# Procedure, shortened: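 HepG2 cells transiently transfected with multiplexed reporter units expressing chimeric RARg-GAL4 and GAL4-UAS-driven reporters; 24 h compound exposure. Reporter mRNA quantified by RT-PCR with fluorescent labelling and capillary electrophoresis; gain-of-signal fitted relative to DMSO baseline.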
# [10] = biological target: human Retinoic Acid Receptor beta (RARb), RARB (gene 5915) (UniProt P10826); assay: ATG_RARb_TRANS: Attagene TRANS-FACTORIAL HepG2 Assay for human Retinoic Acid Receptor beta (AID 2283004; active means hit-call score of the fitted dose curve at least 0.9, where 1 is the maximum)
# Chain of human Retinoic Acid Receptor beta (RARb), RARB (gene 5915) (P10826 whole entry, looked up, the tested form may be a part): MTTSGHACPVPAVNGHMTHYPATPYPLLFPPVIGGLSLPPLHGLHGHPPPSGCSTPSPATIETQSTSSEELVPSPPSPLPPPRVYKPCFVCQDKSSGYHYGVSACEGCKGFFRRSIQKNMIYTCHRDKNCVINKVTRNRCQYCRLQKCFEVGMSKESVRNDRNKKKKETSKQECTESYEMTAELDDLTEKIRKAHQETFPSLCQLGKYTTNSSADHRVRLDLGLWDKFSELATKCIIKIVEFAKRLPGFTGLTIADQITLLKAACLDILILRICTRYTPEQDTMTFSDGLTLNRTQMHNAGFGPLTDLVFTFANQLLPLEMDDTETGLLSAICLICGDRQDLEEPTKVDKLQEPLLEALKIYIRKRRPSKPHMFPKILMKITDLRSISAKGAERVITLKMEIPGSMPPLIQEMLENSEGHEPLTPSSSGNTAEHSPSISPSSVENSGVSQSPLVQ
# Procedure, shortened: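 Induction of reporter mRNA from a chimeric RARb-Gal4 construct was measured by RT-PCR, FAM labelling, HpaI digestion and capillary electrophoresis. Measurements followed 24 h compound treatment of transiently transfected human HepG2 liver cells, with DMSO as baseline.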
# [11] = biological target: human Peroxisome Proliferator-activated Receptor alpha (PPARa), PPARA (gene 5465) (UniProt Q07869); assay: ATG_PPARa_TRANS: Attagene TRANS-FACTORIAL HepG2 Assay for human Peroxisome Proliferator-activated Receptor alpha (PPARa) (AID 2283001; active means hit-call score of the fitted dose curve at least 0.9, where 1 is the maximum)
# Chain of human Peroxisome Proliferator-activated Receptor alpha (PPARa), PPARA (gene 5465) (Q07869 whole entry, looked up, the tested form may be a part): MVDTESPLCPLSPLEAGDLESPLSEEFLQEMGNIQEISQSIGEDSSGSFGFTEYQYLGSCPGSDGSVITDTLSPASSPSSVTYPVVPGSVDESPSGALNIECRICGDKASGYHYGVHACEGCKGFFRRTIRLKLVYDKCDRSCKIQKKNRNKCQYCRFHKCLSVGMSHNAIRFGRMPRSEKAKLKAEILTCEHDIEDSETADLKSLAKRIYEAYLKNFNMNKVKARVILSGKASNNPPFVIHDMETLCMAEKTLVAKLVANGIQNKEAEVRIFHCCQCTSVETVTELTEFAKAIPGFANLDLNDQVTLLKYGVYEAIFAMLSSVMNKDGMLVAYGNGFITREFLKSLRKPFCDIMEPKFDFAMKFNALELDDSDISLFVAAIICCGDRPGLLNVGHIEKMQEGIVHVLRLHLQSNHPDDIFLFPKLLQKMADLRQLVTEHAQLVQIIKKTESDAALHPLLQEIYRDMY
# Procedure, shortened: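 Measures transcriptional activity of an exogenous chimeric PPARa-Gal4 protein in transiently transfected HepG2 cells after 24 h dosing. Reporter mRNA quantified via RT-PCR and capillary electrophoresis; DMSO served as negative control.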
# [12] = biological target: Retinoic acid receptor alpha (Homo sapiens) (UniProt P10276); assay: ATG_RARa_TRANS: Attagene TRANS-FACTORIAL HepG2 Assay for human Retinoic Acid Receptor alpha (RARa) (AID 2283005; active means hit-call score of the fitted dose curve at least 0.9, where 1 is the maximum)
# Chain of Retinoic acid receptor alpha (Homo sapiens) (P10276 whole entry, looked up, the tested form may be a part): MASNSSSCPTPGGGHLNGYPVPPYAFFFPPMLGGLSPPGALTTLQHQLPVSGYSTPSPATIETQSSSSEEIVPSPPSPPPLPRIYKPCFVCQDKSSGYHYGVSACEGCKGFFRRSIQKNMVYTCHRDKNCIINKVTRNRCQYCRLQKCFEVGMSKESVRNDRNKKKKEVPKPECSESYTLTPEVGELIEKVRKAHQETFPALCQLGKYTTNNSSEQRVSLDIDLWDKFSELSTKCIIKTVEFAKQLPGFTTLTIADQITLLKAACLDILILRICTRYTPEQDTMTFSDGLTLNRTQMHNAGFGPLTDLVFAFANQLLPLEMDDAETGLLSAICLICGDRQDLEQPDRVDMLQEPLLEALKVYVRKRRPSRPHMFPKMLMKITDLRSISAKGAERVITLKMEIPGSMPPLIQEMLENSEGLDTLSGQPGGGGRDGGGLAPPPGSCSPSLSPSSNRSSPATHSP
# Procedure, shortened: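 HepG2 transiently transfected with multiplex GAL4-UAS reporter units including a human RARa–GAL4 chimera; 24 h compound exposure. Reporter mRNA quantified by RT-PCR, 6-FAM labeling and capillary electrophoresis; gain of signal versus DMSO.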
# [13] = biological target: human RAR-related Orphan Receptor beta (RORb), RORB (gene 6096) (UniProt Q92753); assay: ATG_RORb_TRANS: Attagene TRANS-FACTORIAL HepG2 Assay for human RAR-related Orphan Receptor beta (RORb) (AID 2283010; active means hit-call score of the fitted dose curve at least 0.9, where 1 is the maximum)
# Chain of human RAR-related Orphan Receptor beta (RORb), RORB (gene 6096) (Q92753 whole entry, looked up, the tested form may be a part): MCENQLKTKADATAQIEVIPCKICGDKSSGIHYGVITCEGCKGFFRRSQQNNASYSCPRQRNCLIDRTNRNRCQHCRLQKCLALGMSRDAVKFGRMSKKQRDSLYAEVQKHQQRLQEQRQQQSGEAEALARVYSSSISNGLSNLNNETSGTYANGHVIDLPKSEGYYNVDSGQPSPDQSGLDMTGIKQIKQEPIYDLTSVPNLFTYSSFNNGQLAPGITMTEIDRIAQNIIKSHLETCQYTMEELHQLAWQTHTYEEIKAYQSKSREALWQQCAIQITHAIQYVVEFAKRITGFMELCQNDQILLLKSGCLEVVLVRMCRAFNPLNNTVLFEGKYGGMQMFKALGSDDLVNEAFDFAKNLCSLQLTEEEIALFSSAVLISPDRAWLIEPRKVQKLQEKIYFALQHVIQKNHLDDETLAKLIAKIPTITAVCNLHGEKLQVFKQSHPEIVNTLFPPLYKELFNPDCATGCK
# Procedure, shortened: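 HepG2 cells were transiently transfected with multiplexed GAL4-UAS reporter units expressing chimeric nuclear receptor–GAL4 proteins, then dosed for 24 h. Reporter mRNA was quantified by RT-PCR with fluorescent labelling and capillary electrophoresis; gain of signal was fitted relative to DMSO.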
# [14] = BSK_3C_TissueFactor: BioMAP Diversity Plus: 3C Assay for Tissue Factor Biomarker Activity (AID 2282997); conditions: BioMAP 3C HUVEC, tissue factor biomarker readout; actives raise or lower the signal
# Procedure, shortened: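 Dosing of human umbilical vein endothelial cells preceded a 24 h incubation. Tissue Factor was then read by ELISA, with increases and decreases both scored relative to DMSO controls.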
# [15] = BSK_3C_uPAR: BioMAP Diversity Plus: 3C Assay for Urokinase-type plasminogen activator receptor (uPAR) Biomarker Activity (AID 2282998); conditions: BioMAP 3C HUVEC, uPAR biomarker ELISA; actives raise or lower the signal
# Procedure, shortened: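 ELISA readout of uPAR on human vascular endothelium (umbilical vein primary cells), taken 24 h after chemical dosing. Increases and decreases are both fitted relative to DMSO vehicle.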
# [16] = BSK_3C_VCAM1: BioMAP Diversity Plus: 3C Assay for Vascular cell adhesion molecule 1 (VCAM1) Biomarker Activity (AID 2282999); conditions: BioMAP 3C HUVEC, VCAM1 ELISA, cytokine-stimulated; actives raise or lower the signal
# Procedure, shortened: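 Human umbilical vein endothelial cells (3C system), biomarker read by ELISA 24 h after dosing; bidirectional fit against DMSO baseline. Cytotoxicity tracked by SRB total-protein staining in parallel cultures at biomarker time.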
# [17] = BSK_4H_Eotaxin3: BioMAP Diversity Plus: 4H Assay for Eotaxin 3 Biomarker Activity (AID 2283000); conditions: primary human endothelial cells (HUVEC); actives raise or lower the signal
# Procedure, shortened: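 Human umbilical vein endothelial cells (BSK_4H system) dosed with test chemical; Eotaxin-3 (CCL26) measured by ELISA 24 h after dosing. Bidirectional curve fitting relative to DMSO negative control as baseline.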
# [18] = read-out: Intercellular Adhesion Molecule 1 (ICAM1), ICAM1 (gene 3383); assay: BSK_3C_ICAM1: BioMAP Diversity Plus: 3C Assay for Intercellular Adhesion Molecule 1 (ICAM1) Biomarker Activity (AID 2283003); conditions: primary human endothelial cells (HUVEC); actives raise or lower the signal
# Procedure, shortened: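 Primary human umbilical vein endothelial cells in the BioMAP 3C system were exposed to chemicals for 24 h, then ICAM-1 was quantified by ELISA. Activity was fitted bidirectionally against the DMSO negative control baseline.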
# [19] = BSK_3C_Proliferation: Cell Proliferation Assessment in the BioMAP Diversity Plus: 3C Assay (AID 2283006); conditions: primary human endothelial cells (HUVEC)
# Procedure, shortened: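 Human umbilical vein endothelial cells were grown sub-confluent and exposed to chemical for 48 h, then fixed with 10% TCA and stained with 0.1% sulforhodamine B; absorbance at 560 nm gave relative cell number, fitted bidirectionally against DMSO baseline.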
smiles,measurement,setting,value
COC(=O)c1c(C)cc(O)c(C)c1O,outcome,[1],inactive
same,outcome,[2],inactive
same,outcome,[3],inactive
same,outcome,[4],inactive
same,outcome,[5],inactive
same,outcome,[6],inactive
same,outcome,[7],inactive
same,outcome,[8],inactive
same,outcome,[9],inactive
CC(=O)OCC(C)OC(C)=O (configuration not stated),outcome,[1],inactive
same,outcome,[2],inactive
same,outcome,[3],inactive
same,outcome,[4],inactive
same,outcome,[5],inactive
same,outcome,[6],inactive
same,outcome,[10],inactive
same,outcome,[8],inactive
C=C(C)C(=O)OCCOc1ccccc1,outcome,[1],inactive
same,outcome,[2],inactive
same,AC50,[3],67.1 µM (active)
same,outcome,[4],inactive
same,outcome,[11],inactive
same,AC50,[7],28.5 µM (active)
same,outcome,[8],inactive
O=S(=O)(O)CC(O)CCl (configuration not stated),outcome,[1],inactive
same,outcome,[2],inactive
same,AC50,[3],30 µM (active)
same,outcome,[4],inactive
same,outcome,[5],inactive
same,outcome,[6],inactive
same,AC50,[7],26.4 µM (active)
same,outcome,[8],inactive
CCCCCCC(O)CO (configuration not stated),outcome,[1],inactive
same,outcome,[2],inactive
same,outcome,[3],inactive
same,outcome,[4],inactive
same,outcome,[5],inactive
same,outcome,[6],inactive
same,outcome,[7],inactive
same,outcome,[9],inactive
O=Cc1ccc(CO)o1,outcome,[1],inactive
same,outcome,[2],inactive
same,outcome,[3],inactive
same,outcome,[4],inactive
same,outcome,[5],inactive
same,outcome,[12],inactive
O=CN1CCCCC1,outcome,[1],inactive
same,outcome,[2],inactive
same,outcome,[3],inactive
same,outcome,[5],inactive
same,outcome,[12],inactive
Cc1ccc(OC(=O)CC(C)C)cc1,outcome,[1],inactive
same,outcome,[2],inactive
same,outcome,[3],inactive
same,outcome,[4],inactive
same,outcome,[6],inactive
CC(C)=CCC/C(C)=C\C#N,outcome,[1],inactive
same,outcome,[2],inactive
same,AC50,[3],26.5 µM (active)
same,outcome,[4],inactive
same,outcome,[5],inactive
same,outcome,[10],inactive
same,outcome,[7],inactive
same,AC50,[8],29.3 µM (active)
same,outcome,[13],inactive
C[Si](C)O[Si](C)(C)O[Si](C)(C)O[Si](C)C,outcome,[1],inactive
same,outcome,[2],inactive
same,outcome,[3],inactive
same,outcome,[4],inactive
same,outcome,[5],inactive
same,outcome,[10],inactive
same,outcome,[7],inactive
same,outcome,[8],inactive
same,outcome,[9],inactive
O=c1c2ccccc2nnn1CCl,outcome,[1],inactive
same,outcome,[2],inactive
same,outcome,[3],inactive
same,outcome,[4],inactive
same,outcome,[5],inactive
same,outcome,[6],inactive
same,outcome,[12],inactive
same,outcome,[7],inactive
same,AC50,[8],5.33 µM (active)
CCOC(=O)CC,outcome,[1],inactive
same,outcome,[2],inactive
same,outcome,[3],inactive
same,outcome,[4],inactive
same,outcome,[5],inactive
same,outcome,[6],inactive
same,outcome,[7],inactive
same,outcome,[8],inactive
CCCCCCCC[N+](C)(CCCCCCCC)CCCCCCCC,outcome,[1],inactive
same,outcome,[2],inactive
same,AC50,[3],1.59 µM (active)
same,outcome,[4],inactive
same,outcome,[10],inactive
same,outcome,[12],inactive
same,outcome,[7],inactive
same,outcome,[9],inactive
c1ccc2c(c1)ccc1cc3c(ccc4ccccc43)cc12,outcome,[1],inactive
same,outcome,[2],inactive
same,AC50,[3],0.12 µM (active)
same,outcome,[4],inactive
same,AC50,[14],15 nM (active) and 41.3 nM (active)
same,outcome,[15],inactive
same,outcome,[16],inactive
same,AC50,[17],15 nM (active) and 37.3 nM (active)
same,outcome,[18],inactive
same,outcome,[19],inactive
same,outcome,[8],inactive
same,outcome,[9],inactive
same,outcome,[13],inactive
